The values below come from PubChem BioAssay (EPA / NIEHS).

The structures appear in SMILES notation. Results filed as inconclusive are left out. Active and inactive are the calls of the source. How the source made its calls, unless noted: active means hit-call score of the fitted dose curve at least 0.9, where 1 is the maximum; inconclusive means response in the unintended direction; inactive means score below 0.9.

Read-out in assay [1]: solute carrier (SLC22A6), SLC22A6 (gene 9356)
Put plainly: LTEA_HepaRG_SLC22A6: Life Technologies and Expression Analysis (LTEA) Assay for solute carrier (SLC22A6) using HepaRG (AID 2283653; active means hit-call score of the fitted dose curve at least 0.9, where 1 is the maximum; inactive means score below 0.9). Particulars: mRNA level, 48 h; actives raise or lower the signal. In outline:
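Read-out is SLC22A6 transcript level by qRT-PCR, normalised to three housekeeping genes and fitted for gain or loss relative to 0.5% DMSO vehicle. Human HepaRG cells received chemicals at up to 100 uM for 48 h.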

Assay [2] is described as follows: Tanguay_ZF_120hpf_SWIM_legacy: (Legacy) Oregon State University Tanguay Lab 120 Hour Post-fertilization zebrafish Assay for Swim Bladder Malformation (AID 2283654).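 Further: swim bladder malformation in each larva scored yes or no under brightfield.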 In outline:
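Scoring is binary for swim bladder defects at 120 hpf, by brightfield inspection of zebrafish larvae. Embryos were exposed singly from 6 hpf after pronase dechorionation, at 28C with 0.64% DMSO; mortality excluded scoring.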

Assay [3] in a line: Tanguay_ZF_120hpf_TRUN_legacy: (Legacy) Oregon State University Tanguay Lab 120 Hour Post-fertilization zebrafish Assay for Truncated Body (AID 2283655). In a few lines:
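Truncated body is recorded as a binary endpoint at 120 hpf by brightfield imaging of wild-type 5D larvae. Exposure runs statically from 6 hpf at 28C with 0.64% DMSO; embryos dying earlier are not scored.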

A short description of assay [4]: Tanguay_ZF_120hpf_NC_legacy: (Legacy) Oregon State University Tanguay Lab 120 Hour Post-fertilization zebrafish Assay for Notochord and Tail Malformation (AID 2283656). In a few lines:
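Binary notochord-distortion calls, made by brightfield inspection, form the read-out; activity is fitted in the positive direction against DMSO. Exposure ran statically from 6 to 120 hpf at 28C with 0.64% DMSO.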

Read-out in assay [5]: solute carrier (SLC10A1), SLC10A1 (gene 6554)
The experiment in a line: LTEA_HepaRG_SLC10A1: Life Technologies and Expression Analysis (LTEA) Assay for solute carrier (SLC10A1) using HepaRG (AID 2283657; active means hit-call score of the fitted dose curve at least 0.9, where 1 is the maximum; inactive means score below 0.9). Conditions: mRNA level, 48 h; actives raise or lower the signal. In outline:
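SLC10A1 transcript measured by TaqMan qRT-PCR, housekeeping-normalised, after 48 h chemical treatment of human HepaRG cells. Eight concentrations (half-log, max 100 uM, 0.5% DMSO vehicle) in duplicate; fitted bidirectionally against DMSO baseline.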

Read-out in assay [6]: matrix metalloproteinase-1 (MMP1), MMP1 (gene 4312)
Put plainly: LTEA_HepaRG_MMP1: Life Technologies and Expression Analysis (LTEA) Assay for matrix metalloproteinase-1 (MMP1) using HepaRG (AID 2283658; active means hit-call score of the fitted dose curve at least 0.9, where 1 is the maximum; inactive means score below 0.9). Conditions: mRNA level, 48 h; actives raise or lower the signal. In a few lines: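 HepaRG, ~100,000 cells/well, 48 h pre-culture; serum-free induction medium; test chemical 8 conc (max 100 uM, half-log), duplicate, 48 h; 0.5% DMSO; qRT-PCR MMP1, housekeeping-normalized; gain/loss fit vs DMSO.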

Assay [7] is described as follows: Tanguay_ZF_120hpf_TR_legacy: (Legacy) Oregon State University Tanguay Lab 120 Hour Post-fertilization zebrafish Assay for Touch Response (AID 2283667). In a few lines: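 Binary touch-response endpoint in larvae at 120 hpf after static waterborne exposure from embryo stage (28°C, 0.64% DMSO vehicle, 5 uM trimethyltin chloride as positive control); embryos dead at 24 or 120 hpf excluded; fitted as gain versus DMSO.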

Read-out in assay [8]: Cytochrome P450 (CYP24A1_1), CYP24A1 (gene 1591)
The experiment in a line: LTEA_HepaRG_CYP24A1_1: Life Technologies and Expression Analysis (LTEA) Assay for Cytochrome P450 (CYP24A1_1) using HepaRG (AID 2283671; active means hit-call score of the fitted dose curve at least 0.9, where 1 is the maximum; inactive means score below 0.9). Particulars: mRNA level, 48 h; actives raise or lower the signal. In a few lines:
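Differentiated human HepaRG cells were exposed in duplicate for 48 h in serum-free induction medium to eight concentrations (top 100 uM, half-log steps, 0.5% DMSO). CYP24A1 mRNA was quantified by TaqMan qRT-PCR, normalized to ACTB, GAPDH and POLR2A, and fitted bidirectionally versus DMSO.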

Assay [9] in a line: CCTE_Padilla_ZF_144hpf_TERATOSCORE: (Legacy) CCTE's 144 Hour Post-fertilization zebrafish Assay Teratoscore, Padilla Lab (AID 2283679; active means hit-call score of the fitted dose curve at least 0.9, where 1 is the maximum; inactive means score below 0.9;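 on AC50: zebrafish embryos with chorions exposed by immersion from 6-8 hpf to 5 dpf with daily renewal; teratogenicity score from eye scoring of death hatching and malformations at 144 hpf; higher score means more developmental defects relative to DMSO baseline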). In outline: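 Larvae scored by eye at 144 hpf for death, hatching and malformations after a day in clean Hanks'. Before that, daily-renewed exposure at 80 uM (0.4% DMSO, 26C) from roughly 6-8 hpf through 5 dpf, 4 embryos per chemical.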
Assay [10] in a line: Tanguay_ZF_120hpf_ActivityScore_legacy: (Legacy) Oregon State University Tanguay Lab 120 Hour Post-fertilization zebrafish Assay Score for Activity (AID 2283742).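 On AC50: dechorionated Tropical 5D wild-type zebrafish embryos held singly per well.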 In outline: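 Binary scoring of mortality and morphology by brightfield at 24 and 120 hpf, summarised into one activity score from 18 components relative to DMSO. Wild-type Tropical 5D zebrafish, chorion removed at 4 hpf, static exposure 6–120 hpf, 28 °C.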

Read-out in assay [11]: kallikrein-3 (KLK3), KLK3 (gene 354)
Put plainly: LTEA_HepaRG_KLK3: Life Technologies and Expression Analysis (LTEA) Assay for kallikrein-3 (KLK3) using HepaRG (AID 2283652; active means hit-call score of the fitted dose curve at least 0.9, where 1 is the maximum; inactive means score below 0.9). Conditions: mRNA level, 48 h; actives raise or lower the signal. In a few lines:
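KLK3 transcript levels were measured by TaqMan qRT-PCR with normalisation to three housekeeping genes. HepaRG cultures received chemicals for 48 h at up to 100 uM (half-log, 8 points, 0.5% DMSO vehicle), fitted in both directions against DMSO.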

Assay [12] can be described thus: CEETOX_H295R_MTT_cell_viability: Viability Assessment in the CeeTox HT-H295R MTT Assay (AID 2283718; active means hit-call score of the fitted dose curve at least 0.9, where 1 is the maximum; inactive means score below 0.9;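 on AC50: curve fitted both ways so AC50 may mark viability loss or gain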). In outline:
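MTT reduction (0.5 mg/ml, 4 h at 37 C; absorbance at 570 and 650 nm) gave viability as background-corrected percent change versus controls. H295R cells had 48 h forskolin (10 uM) prestimulation, then 48 h chemical exposure at 0.1% DMSO.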

Assay [13] is described as follows: STM_H9_OrnCyssISnorm_ratio: Stemina devTOX quickPredict H9 human embryonic stem cell (hESC)-based Assay for Ornithine (ORN):Cystine (CYSS) Ratio (AID 2283714). In a few lines: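 Ratio of internal-standard-normalized ornithine to cystine, measured by UPLC-HRMS in spent media from the last 24 h. H9 cells kept pluripotent, dosed 72 h with daily media and compound renewal; DMSO 0.1% serves as baseline.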

Assay [14] is described as follows: ArunA_CellTiter_hNC: Viability Assessment in the ArunA Biomedical's Oris Neural Crest (hNC) Cell Migration Assay (AID 2283752). In outline:
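Cytotoxicity endpoint run alongside the migration assay: neural crest cells on Matrigel, 60,000 per well, preincubated 16 h at 37C, treated 72 h; CellTiter Aqueous One signal loss relative to DMSO.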

A short description of assay [15]: ArunA_CellTiter_hNP: Viability Assessment in the ArunA Biomedical's Oris Neural Crest (hNC) Cell Migration Assay (AID 2283753). In a few lines:
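Viability read with CellTiter 96 Aqueous One after 72 h chemical exposure of human hNP1 neuroprogenitors, which were plated on Matrigel in LIF/bFGF medium 16 h beforehand. Endpoint fitted in positive direction relative to DMSO.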

A short description of assay [16]: ArunA_Migration_hNP: ArunA Biomedical's Oris Neuroprogenitor (hNP) Cell Migration Assay (AID 2283754). In a few lines:
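Readout is calcein-AM fluorescence (ex494/em517) of cells migrating into the detection zone, relative to DMSO. hNP1 cells (H9-derived) grown on Matrigel behind stoppers 16 h, then stoppers pulled and chemical applied 72 h; cytochalasin D as control.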

Assay [17] is described as follows: ArunA_Migration_hNC: ArunA Biomedical's Oris Neural Crest (hNC) Cell Migration Assay (AID 2283755). In outline: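 Calcein-AM fluorescence (ex494 nm/em 517 nm) in the stopper-defined detection zone quantifies migration of hNC cells after 72 h chemical exposure; 60,000 cells/well plated on Matrigel with LIF and bFGF, 16 h pre-incubation. DMSO baseline.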
Assay [18] can be described thus: ArunA_NOG_NucleusCount: ArunA Biomedical's Neurite Outgrowth (NOG) Assay for Nucleus Count (AID 2283756). In outline: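 Viable neuron count, from Hoechst nuclei passing size and intensity gates, imaged at 20x on differentiated H9-derived human neurons. Exposure lasted 48 h from seeding; activity was scored relative to DMSO.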

What is called AC50 is the midpoint of the concentration-response curve, whichever way the signal moves.

As to `CCN(CC)C(=O)c1cc(S(=O)(=O)Cc2ccccc2)c(N2CCC(c3ccccc3)CC2)cc1N(CC)CCN(C)C`, the outcome in assay [1], in assay [2], in [3], in assay [4], in assay [5] and in [6] was inactive. Further, the result in assay [7] and in assay [8] was inactive. The AC50 was 20.7 µM (active) in [9] and 17.2 µM (active) in [10].

Regarding `O=C1c2ccccc2C(=O)N1CCc1noc(-c2ccc(CN3CCCCCC3)s2)n1`, the compound was called inactive in assay [11], in [1], in assay [2], in assay [3], in assay [4] and in assay [6]. Further, the result in assay [7], in [8], in assay [12] and in [10] was inactive. Besides, the AC50 in assay [5] is 11.1 µM (active); in [9] it was 20.2 µM (active).

With `O=CCCCC=O`, the outcome in assay [2], in assay [3], in assay [4], in [7], in [9] and in assay [10] was inactive.

For the compound `CCCCCCCCCC(=O)O`, the compound was classed as inactive in [2], in assay [3], in [4], in assay [7] and in [10]. Besides, the half-maximal activity concentration (AC50) in assay [9] was 65.8 µM (active).

For the compound `O=C(Nc1ccc(Cl)cc1)Nc1ccc(Cl)c(Cl)c1`, the compound was called inactive in assay [2], in [3], in assay [4], in assay [7], in [13] and in [12]. Moreover, the compound was classed as inactive in [10], in assay [14] and in assay [18]. The AC50 was 5.19 µM (active) in assay [9], 25.9 µM (active) in assay [15], 1.88 µM (active) in assay [16] and 1.46 µM (active) in assay [17].

On to `CCN(Cc1cccnc1)C(=O)c1cccc(Cl)c1[C@]1(C)C(=O)N(Cc2ccc(OC)cc2OC)c2ccc(Cl)cc21`, for which the compound was classed as inactive in assay [2], in assay [3], in assay [4] and in [7]. Also, the AC50 in [9] is 5.26 µM (active); in assay [10], 32.5 µM (active).

In the case of `CN1C(=O)CC[C@H]1c1cccnc1`, the compound was classed as inactive in [2], in assay [3], in [4], in assay [7], in assay [13] and in assay [10].

Consider `O=c1c(-c2ccc(O)cc2)coc2cc(O)cc(O)c12`, for which the compound was classed as inactive in assay [2], in assay [3], in assay [4] and in [7]. For the same compound, the AC50 is 24.5 µM (active) in assay [9], 73.7 µM (active) in assay [13], 28.7 µM (active) in assay [12] and 20 µM (active) in [10].

Consider `CCCCOC(=O)c1ccc(O)cc1`, for which the AC50 in assay [2] is 46 µM (active); in assay [3] it was 21 µM (active); in assay [7] it was 49.3 µM (active); in assay [9], 5.07 µM (active); in assay [10], 41 µM (active). For the same compound, the result in assay [4], in assay [13] and in assay [12] was inactive.

Turning to `CCCCCCCC[Si](OCC)(OCC)OCC`, the result in assay [2], in assay [3], in [4], in [7], in assay [9] and in assay [12] was inactive. Also, the result in assay [10] was inactive.

As to `CC(C)(C)c1csc(-c2cc3cc(OCc4ccccc4CC(=O)O)ccc3o2)n1`, the result in [11], in assay [1], in assay [2], in assay [3], in assay [4] and in assay [6] was inactive. The call in [7] and in assay [8] was inactive. Besides, the results for the AC50 in [5], in [9] and in assay [10] were 24.4 µM (active), 1.71 µM (active) and 27.1 µM (active), respectively.

On to `Cc1cc2c(cc1C(F)(F)F)N(C(=O)Nc1ccc(Oc3cccnc3C)nc1)CC2`, for which the result in [2], in assay [3], in assay [4], in [7], in [12] and in assay [10] was inactive.

On to `COc1cc(C(=O)NC2CCN(C)CC2)ccc1Nc1ncc2c(n1)N(C1CCCC1)CC(F)(F)C(=O)N2C`, for which, in [2], the compound was called inactive. In addition, the AC50 in assay [3] was 31 µM (active); in assay [4], 33 µM (active); in assay [7] it was 36.1 µM (active); in [9], 24.1 µM (active); in assay [13], 0.0311 µM (active); in [10] it was 40 µM (active).

Consider `Oc1ccccc1`, for which the result in assay [2], in assay [3], in assay [4], in [7] and in assay [10] was inactive.

As for `CCCCCCCCCCCCO`, the compound was called inactive in [1], in assay [2], in [3], in assay [4], in [5] and in assay [6]. Also, the result in assay [7], in [8] and in assay [10] was inactive. Also, in assay [9], the concentration at half-maximal activity (AC50) was 62.8 µM (active).
